Sampled rows, rich in hits. Any-hit rate of the full collection: about 9.2%.
ELG1 DNA repair: inhibitors of ELG1-dependent DNA repair in HEK293T cells; 2.3% of 330,000 active; Potency, µM (titrated, usually from 46.1 µM), without a hit: at the top dose activity change, negative = inhibition, usual class: inhibitors; AID 504467; HEK293T ELG1-luciferase reporter, luminescence, 16 h; DNA damage induced by 5-fluorouridine; further: on the % scale 0 is the no-effect control and ±100 the full control effect; nearly all actives have a fitted effect of over 55% in size
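Cells (2,000 per well) received 5-fluorouridine plus test compound or DMSO and were incubated 16 hr at 37 °C, 5% CO2. Luciferase activity was read by luminescence 30 min after ONE-Glo addition; signal suppression marked inhibition of damage-induced ELG1 function.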
Rab9 prom act: activates the Rab9 promoter | Huh7 Rab9 promoter-luciferase reporter, luminescence, 24 h | Potency, µM (titrated, usually from 9.22 µM), for the others: top-dose activation, negative = inhibition, actives largely listed as activators | 2.8% of 320,000 active | AID 485297; further: % of control where 0% means no effect; nearly all actives have a fitted effect of over 60% in size
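Using Huh7 cells stably transfected with Rab9 promoter–luciferase, compounds were incubated 24 h at 37 °C, 5% CO2; luciferase luminescence was read 10 min after reagent addition.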
NPC1 prom act: activators of NPC1 promoter; Huh7 NPC1 promoter luciferase reporter, 24 h; Potency, µM (doses to about 9.22 µM), without a hit: at the highest dose activation, usual class: activators; 2.4% of 320,000 active; AID 485313; further: % of control where 0% means no effect; nearly all actives have a fitted effect of over 60% in size
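Readout is luciferase luminescence, reflecting NPC1 promoter activation in stably transfected Huh7 cells after 24 h compound exposure at 37 °C in reduced-serum medium with 10% FBS.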
ELG1 genotox: induces genotoxicity in HEK293T cells with luciferase-tagged ELG1; HEK293T ELG1-luciferase reporter, luminescence, 16 h; Potency, µM (top dose mostly 46 µM), without a hit: at the top dose activity change, positive = activation, most hits filed as activators; 1.3% of 330,000 active; AID 504466; further: % of control where 0% means no effect; nearly all actives have a fitted effect of over 60% in size
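16 hr compound incubation (37 °C, 5% CO2) of HEK293T cells carrying luciferase-tagged ELG1; luciferase then measured by ONE-Glo luminescence after 30 min at RT.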
FLuc counter: firefly luciferase modulation, counter-screen for miR-21 project | 6.9% of 360,000 active | purified FLuc, Km substrates, luminescence inhibition | Potency, µM (top dose mostly 57.5 µM), for inactives: at the highest dose activity change, negative = inhibition, usual class: inhibitors | P08659 | AID 588342;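 further: plate controls were vehicle for no effect and reference inhibitor for full effect; nearly all actives have a fitted effect of over 55% in size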
Target sequence (P08659 whole entry, looked up): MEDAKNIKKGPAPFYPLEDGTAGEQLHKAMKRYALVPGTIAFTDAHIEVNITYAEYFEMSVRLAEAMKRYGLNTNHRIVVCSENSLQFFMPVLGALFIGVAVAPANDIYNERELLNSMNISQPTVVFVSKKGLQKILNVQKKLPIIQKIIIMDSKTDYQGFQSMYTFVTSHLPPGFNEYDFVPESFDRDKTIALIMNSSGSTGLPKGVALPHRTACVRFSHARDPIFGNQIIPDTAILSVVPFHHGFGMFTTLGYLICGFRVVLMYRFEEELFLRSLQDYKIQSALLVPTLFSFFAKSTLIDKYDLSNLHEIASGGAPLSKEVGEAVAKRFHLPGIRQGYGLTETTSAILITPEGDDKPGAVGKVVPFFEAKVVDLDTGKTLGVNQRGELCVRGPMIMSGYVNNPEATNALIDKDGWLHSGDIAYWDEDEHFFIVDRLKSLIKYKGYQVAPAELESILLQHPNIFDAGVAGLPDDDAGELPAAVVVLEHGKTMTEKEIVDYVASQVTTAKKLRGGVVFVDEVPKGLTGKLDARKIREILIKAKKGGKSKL
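Purified P. pyralis luciferase, 10 nM final, with Km-level 10 uM D-luciferin and 10 uM ATP in 50 mM Tris acetate pH 7.5, 10 mM Mg acetate, 0.01% Tween-20, 0.05% BSA; 6-point qHTS titration about 60 µM downward; luminescence read.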
SMN2 splice up: increases expression of the SMN2 splice variant | HEK293 SMN2-luciferase splicing reporter, luminescence, 30-36 h | Potency, µM (top dose mostly 46.1 µM), for the others: top-dose activity change, positive = activation, usual class: activators | 2.8% of 210,000 active | AID 1458; further: % of control where 0% means no effect; nearly all actives have a fitted effect of over 55% in size
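qHTS luciferase splicing reporter: luminescence rises when SMN2 exon 7 is included in transfected HEK293 cells. Compound exposure lasted 30-36 h at 37C, with 4.5 mM final sodium butyrate as control, followed by a ONE-Glo read.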
The depositor's hits bear a star; u = inconclusive; x = no result shown; [ ] = remark or other dose. The call rests on the fitted dose curve; in most records, active means well fitted curve in the direction sought with a large enough effect; inconclusive means small, poorly fitted or top-dose-only effect, or another doubt; inactive means no such curve, though single readings can be large; an effect the other way counts as inactive or inconclusive. Potency means the concentration at half of the fitted maximal effect.

SMILES	ELG1 DNA repair	Rab9 prom act	NPC1 prom act	ELG1 genotox	FLuc counter	SMN2 splice up
Cc1noc(C)c1COc1cccc(C(=O)Nc2ccccc2)c1	3%	-3%	1%	4%	x	x
Cn1cc(C(=O)NS(=O)(=O)Nc2ccc(Br)cn2)c2ccccc21	u	26%	-1%	8%	u	x
O=C(CSc1nc2ccccc2c(=O)n1NC(=O)c1ccccc1)c1ccccc1	u	3.5µM*	u	u	12µM*	u
S=C(NCCCN1CCOCC1)Nc1ccc(Cl)c(Cl)c1	-8%	0%	-3%	0%	-2%	11%
COc1ccc2nc(SCC(=O)NCC(F)(F)F)[nH]c2c1	17%	3%	0%	1%	-4%	17%
Cc1ccc(C(=O)Nc2sc(C(=O)N(C)C)c(C)c2C#N)cc1	1%	-2%	-1%	9%	u	26%
CCCn1c(SCC(=O)Nc2nc(C)c(C(=O)OC)s2)nnc1C(C)C	-12%	-3%	-1%	0%	-1%	-9%
COc1ccc(N=Nc2nc3ccc(Br)cc3n2C)cc1	u	2.5µM*	2.8µM*	13%	0.38µM*	u
CCN(CC)S(=O)(=O)c1ccc(N2CCOCC2)c(NC(=O)COc2ccc(C#N)cc2)c1	0%	-3%	-5%	-7%	15µM*	x
Nc1nn(-c2ccccc2)nc1C(=O)OCc1ccccc1F	21%	15%	1%	6%	17µM*	15%
Fc1cccc(/C=N/Nc2nccnc2Cl)c1	u	u	u	u	21µM*	x
COc1cccc(C(=O)O/N=C(\N)c2ccncc2)c1	u	-1%	u	u	1.3µM*	12%
Cc1ccc(C(=O)NNC(=O)Cn2nnc3ccccc32)cc1	u	12%	-2%	12%	2%	x
COc1ccc(CNC(=O)C(=O)NCC2OCCN2S(=O)(=O)c2cccs2)cc1 (stereo not drawn)	-10%	-7%	-7%	1%	4%	-11%
COc1ccc(Nc2nc3nonc3nc2N2CCCCC2)cc1	21µM*	-9%	0%	-1%	-3%	x
CCOC(=O)c1c(-c2cccs2)csc1NC(=O)c1ccncc1	u	3%	-1%	1%	-1%	-11%
CCOC(=O)C1CCCN(CC(=O)Nc2c(C(=O)OC)[nH]c3ccc(Br)cc23)C1 (stereo not drawn)	16µM*	-16%	1%	-20%	-5%	x
CC(C)c1ccc(/C=C2\SC(=S)N(CCC(=O)NCCCn3ccnc3)C2=O)cc1	u	-39%	-7%	2%	2.4µM*	x
COCCn1c(-c2ccccc2)nc2ccccc21	u	-2%	-2%	3%	u	-5%
O=C(Cc1c(F)cccc1Cl)Nc1cc(S(=O)(=O)N2CCCCC2)ccc1N1CCOCC1	18µM*	2%	-2%	-4%	-12%	x
Cc1cccc(C)c1NS(=O)(=O)c1cc2c3c(c1)CCN3C(=O)CC2	-2%	-11%	1%	5%	6%	x
COc1cc(OC)cc(C(=O)Nc2ccc(-c3nc4ccccc4s3)c(C)c2)c1	x	x	x	x	-8%	x
COc1ccc(C(=O)Nn2c(SCC(=O)NC3CCCC3)nc3ccccc3c2=O)cc1	u	0.89µM*	3.2µM*	u	9.5µM*	-41%
COCCCNC(=S)NC(=O)c1ccc(C)cc1	u	u	u	u	13µM*	14µM*
CCN1CCN(Cc2ccc(NC(=O)c3ccc(C)c(NC(=O)c4nccnc4N)c3)cc2C(F)(F)F)CC1	u	-13%	-5%	-9%	u	x
SMILES	ELG1 DNA repair	Rab9 prom act	NPC1 prom act	ELG1 genotox	FLuc counter	SMN2 splice up
CN(C(=O)CCS(=O)(=O)c1cc2c(cc1Cl)NC(=O)CO2)C1CCCCC1	19%	0%	-1%	-1%	0%	x
O=C(CN1C(=O)COc2ccccc21)Nc1ccc(N2CCOCC2)cc1	-1%	-2%	-1%	0%	-19%	x
Nc1cc2nn(-c3ccccc3)nc2cc1Cl	u	19%	6%	24%	1.3µM*	3.2µM*
O=C(NCC1CCN(c2ccc(S(=O)(=O)N3CCOCC3)cc2)CC1)Nc1ccccc1	15µM*	-1%	-2%	-9%	0%	x
Clc1ccc(CN2CCc3nc(Nc4ccc5c(c4)OCCO5)ncc3C2)cc1	x	x	x	x	-20%	x
CCCc1cc(NC(=O)CCl)n(-c2ccccc2)n1	u	1%	-10%	-23%	0%	5%
CCCOc1ccc(C(=O)Nc2ccc3nn(-c4ccc(OC)c(Cl)c4)nc3c2)cc1	x	x	x	x	-2%	4%
Cc1noc(C)c1CSCC(=O)Nc1nc2ccc(S(C)(=O)=O)cc2s1	0%	-6%	-3%	0%	4%	x
Cc1ccc2nc(-c3ccc(C)c(NC(=O)CSc4ccc(Cl)cc4)c3)oc2c1	x	x	x	x	5.4µM*	u
CN(C)c1ccc(/C=C/c2nnnn2-c2ccccc2)cc1	u	1.6µM*	2µM*	u	8.5µM*	16µM*
COc1cccc(CNC(=O)[C@H](CCSC)NC(=O)N2CCn3c2nc2ccccc23)c1	18µM*	-2%	-2%	-8%	-1%	x
CCCCOC(=O)c1ccc(N)cc1	u	15%	21%	u	u	28%
Cc1cc(N/C=C\c2nnnn2-c2ccccc2)no1	u	2%	11%	13%	u	30%
CC(c1ccon1)N(C)C(=O)c1ccc2nc(Cc3cccc(Cl)c3)oc2c1 (stereo not drawn)	1%	-7%	-2%	-2%	-5%	x
O=C(Nc1nc2c(F)cccc2s1)c1ccc2c(c1)OCCO2	x	x	x	x	0.54µM*	x
O=C(NCc1cccs1)c1ccc(CSc2nc3cccnc3n2Cc2ccccc2F)cc1	x	x	x	x	-17%	x
CCOC(=O)c1sc2nc(C)nc(SCC(=O)N(CC)C3CCS(=O)(=O)C3)c2c1C (stereo not drawn)	16µM*	-8%	-6%	-3%	u	-60%
COc1ccc(CNC(=O)C(c2ccco2)N(C(=O)Cc2cccs2)c2cccnc2)cc1 (stereo not drawn)	-17%	1%	9%	-9%	2%	x
CCCCN1CC(=O)N2[C@H]3c4cc(Cl)ccc4OC[C@@H]3[C@H](c3ccccc3)[C@]2(C)C1=O	18µM*	-10%	1%	-4%	0%	x
CCCCNC1c2ccccc2C(=O)N1Cc1ccccc1 (stereo not drawn)	3%	2%	0%	-4%	7%	x
